Here are results for seven molecules from PubChem BioAssay (EPA / NIEHS).

Active and inactive are the calls of the source. The calls were made as follows: active = hit-call score of the fitted dose curve at least 0.9, where 1 is the maximum; inactive = score below 0.9.

A short description of test [1]: ATG_E_Box_CIS: Attagene CIS-FACTORIAL HepG2 Assay for human Enhancer Box (E-box) (AID 2282936). The note with it: HepG2 E-box cis-reporter transcription, actives raise or lower the signal. An outline of the steps:
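Endogenous transcription factor activity was sensed in human HepG2 liver cells through transfected cis-promoter reporter units. After 24 h of dosing, total RNA was reverse-transcribed and reporter cDNA resolved by capillary electrophoresis.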

Test [2] can be described thus: ATG_M_61_CIS: Attagene CIS-FACTORIAL HepG2 Assay for M61 Transcription Factor (Internal Marker) (AID 2282937). The note with it: HepG2 Attagene CIS-FACTORIAL M61 internal marker reporter; actives raise or lower the signal. An outline of the steps: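 Multiplexed reporter mRNA assay, HepG2 human hepatoma cells, 24 h treatment. Signal: FAM-labelled, HpaI-digested RT-PCR fragments by CE. Fit: bidirectional, baseline DMSO.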

The nature of test [3]: ATG_EGR_CIS: Attagene CIS-FACTORIAL HepG2 Assay for human Early Growth Response 1 (EGR1) (AID 2282938). As to conditions: HepG2 Attagene CIS-FACTORIAL EGR reporter mRNA; actives raise or lower the signal. In outline: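 Multiplexed cis-reporter system in human hepatoma HepG2 cells, transiently transfected. Cells are dosed for 24 h; reporter transcripts are amplified, fluorescently tagged and sized by capillary electrophoresis, with DMSO as negative control.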

Test [4] in a line: ATG_M_19_CIS: Attagene CIS-FACTORIAL HepG2 Assay for M19 Transcription Factor (Internal Marker) (AID 2282939). As to conditions: HepG2 Attagene CIS-FACTORIAL M19 internal marker reporter; actives raise or lower the signal. An outline of the steps:
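Transfect HepG2 with MRTU reporter library → dose chemical, 24 h → isolate total RNA, reverse-transcribe with oligo(dT) → PCR, 6-FAM label, HpaI cut (2 h, 37 C) → capillary electrophoresis. Bidirectional fit vs DMSO.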

A short description of test [5]: ATG_ERE_CIS: Attagene CIS-FACTORIAL HepG2 Assay for Estrogen Response Element (ERE) (AID 2282940). As to conditions: HepG2 ERE cis-reporter, Attagene RNA transcript; actives raise or lower the signal. An outline of the steps: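 Transient MRTU transfection of human HepG2; cis-element promoters; 24 h dosing; total RNA → RT (oligo dT) → PCR → 6-FAM primer extension → HpaI digest → CE fluorescence. Bidirectional fit, DMSO baseline.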

Test [6] in a line: ATG_Ets_CIS: Attagene CIS-FACTORIAL HepG2 Assay for human Erythroblast Transformation Specific (ETS) (AID 2282941). The note with it: HepG2 ETS cis-reporter transcription, actives raise or lower the signal. An outline of the steps:
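Multiplexed reporter transcript profiling: HepG2, 24 h treatment, total RNA to cDNA, PCR, 6-FAM labelling, HpaI cut, capillary electrophoresis. Gain- or loss-of-signal fitted against DMSO.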

The target of test [7] is Hepatocyte nuclear factor 3-beta (Homo sapiens) (UniProt Q9Y261). Briefly: ATG_FoxA2_CIS: Attagene CIS-FACTORIAL HepG2 Assay for human Forkhead box A2 (FOXA2) (AID 2282942). As to conditions: HepG2 cis-reporter transcription factor activity, 24 h; actives raise or lower the signal. An outline of the steps: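 Multiplexed cis-element reporter assay in transiently transfected HepG2. Twenty-four hours post-dosing, RNA was reverse-transcribed, amplified, FAM-labelled, HpaI-digested and separated by CE. Activity gain or loss relative to DMSO.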
Sequence of Hepatocyte nuclear factor 3-beta (Homo sapiens) (Q9Y261 whole entry, looked up): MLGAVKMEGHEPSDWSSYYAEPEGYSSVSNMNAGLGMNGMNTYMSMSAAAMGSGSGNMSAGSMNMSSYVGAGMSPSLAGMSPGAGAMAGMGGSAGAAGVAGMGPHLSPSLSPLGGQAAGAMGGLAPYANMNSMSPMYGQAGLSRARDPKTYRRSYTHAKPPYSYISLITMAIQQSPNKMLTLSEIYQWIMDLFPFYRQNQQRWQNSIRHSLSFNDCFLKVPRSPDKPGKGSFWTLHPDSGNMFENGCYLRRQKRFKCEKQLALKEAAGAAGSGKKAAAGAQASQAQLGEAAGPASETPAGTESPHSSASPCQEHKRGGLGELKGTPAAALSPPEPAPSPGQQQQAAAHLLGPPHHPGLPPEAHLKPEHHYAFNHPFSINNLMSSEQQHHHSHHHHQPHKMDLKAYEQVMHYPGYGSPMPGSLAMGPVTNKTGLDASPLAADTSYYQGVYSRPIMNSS

Test [8] is described as follows: ATG_FoxO_CIS: Attagene CIS-FACTORIAL HepG2 Assay for human Forkhead box O (FoxO) (AID 2282943). As to conditions: HepG2 Attagene cis-reporter, FoxO element, mRNA; actives raise or lower the signal. In outline:
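24 h chemical exposure, HepG2 with transient cis-MRTU transfection. RNA extraction, oligo(dT) RT, reporter-specific PCR, primer-extension labelling, HpaI digestion, CE fragment analysis; bidirectional fit, DMSO baseline.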

A short description of test [9]: ATG_GATA_CIS: Attagene CIS-FACTORIAL HepG2 Assay for human GATA Binding Protein (AID 2282944). As to conditions: HepG2 GATA cis-element reporter, Attagene multiplex mRNA; actives raise or lower the signal. In outline:
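Transient MRTU transfection, HepG2, 24 h compound exposure. Total RNA → oligo(dT) RT → PCR → 6-FAM primer extension → HpaI cut → CE. Bidirectional fit vs DMSO.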

A short description of test [10]: ATG_GLI_CIS: Attagene CIS-FACTORIAL HepG2 Assay for human Zinc Finger Protein GLI1 (AID 2282945). The note with it: HepG2, Attagene cis-factorial reporter mRNA, GLI element; actives raise or lower the signal. In outline: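 HepG2 cells transiently transfected with cis-promoter multiplexed reporter units report endogenous transcription factor activity. After 24 h chemical exposure, reporter mRNA was quantified by RT-PCR, 6-FAM labelling, HpaI digestion and capillary electrophoresis, with bidirectional fitting against DMSO.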

Test [11] is described as follows: ATG_GRE_CIS: Attagene CIS-FACTORIAL HepG2 Assay for human Glucocorticoid Response Elements (GRE) (AID 2282947). The note with it: HepG2 GRE cis-reporter, Attagene multiplex mRNA; actives raise or lower the signal. An outline of the steps:
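Cells (HepG2) bearing transfected cis-promoter reporter transcription units were treated with chemical for 24 hours. Reporter mRNA was measured via RT-PCR with capillary electrophoresis, and activity was fitted in both directions relative to DMSO.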

The nature of test [12]: ATG_ISRE_CIS: Attagene CIS-FACTORIAL HepG2 Assay for human Interferon Regulatory Factor 1 (IRF1) binding to an Interferon-Stimulated Response Element (ISRE) (AID 2282948). As to conditions: HepG2 ISRE cis-reporter (Attagene), mRNA transcription readout; actives raise or lower the signal. In outline: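 Signal reflects induction or loss of ISRE-linked reporter mRNA in transiently transfected HepG2 cells after a 24 h treatment, detected by fluorescent RT-PCR fragments on capillary electrophoresis and normalised to DMSO.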

The nature of test [13]: ATG_M_32_CIS: Attagene CIS-FACTORIAL HepG2 Assay for M32 Transcription Factor (Internal Marker) (AID 2282949).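 Also: background control marker of the multiplexed CIS panel rather than a real target.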 The note with it: HepG2 Attagene cis-factorial M32 reporter, mRNA; actives raise or lower the signal. An outline of the steps:
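HepG2 human liver cells transiently transfected with cis-promoter-driven multiple reporter transcription units, dosed 24 h. Reporter mRNA quantified by RT-PCR, FAM-labelled primer extension, HpaI digest and capillary electrophoresis; bidirectional fit versus DMSO baseline.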

Test [14] in a line: ATG_M_06_CIS: Attagene CIS-FACTORIAL HepG2 Assay for M06 Transcription Factor (Internal Marker) (AID 2282950). The note with it: HepG2 Attagene CIS-FACTORIAL M06 internal marker reporter; actives raise or lower the signal. In outline: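 Read-out is fluorescence of labelled reporter cDNA fragments resolved by capillary electrophoresis after RT-PCR. Cells: HepG2 carrying transfected cis-promoter reporter units, treated 24 h. Gain or loss of signal fitted relative to DMSO.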

In test [15] the target is Hypoxia-inducible factor 1-alpha (Homo sapiens) (UniProt Q16665). Briefly: ATG_HIF1a_CIS: Attagene CIS-FACTORIAL HepG2 Assay for human Hypoxia Inducible Factor 1 (HIF1A) (AID 2282951). The note with it: HepG2 Attagene cis-factorial HIF1a reporter transcription; actives raise or lower the signal. In outline:
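Cis-element reporter constructs were transiently transfected into HepG2 cells, which were treated for 24 h; reporter RNA was reverse-transcribed, amplified, labelled and resolved by capillary electrophoresis.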

Test [16] deals with Hepatocyte nuclear factor 6 (Homo sapiens) (UniProt Q9UBC0). Briefly: ATG_HNF6_CIS: Attagene CIS-FACTORIAL HepG2 Assay for human Hepatocyte Nuclear Factor 6 (HNF6) (AID 2282952). As to conditions: HepG2 Attagene cis-factorial HNF6 reporter transcription; actives raise or lower the signal. In outline:
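First, HepG2 cells were transfected with the multiplexed cis reporter library and dosed with chemical for 24 h. Next, RNA was reverse-transcribed, PCR-amplified and fluorescently labelled. Finally, HpaI-digested fragments were read by capillary electrophoresis.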

For test [17], the target named is Heat shock factor protein 1 (Homo sapiens) (UniProt Q00613). The experiment in a line: ATG_HSE_CIS: Attagene CIS-FACTORIAL HepG2 Assay for human Heat Shock Transcription Factor 1 (HSE) (AID 2282953). As to conditions: HepG2 HSE cis-reporter, Attagene RNA transcription; actives raise or lower the signal. An outline of the steps:
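HepG2, transient MRTU transfection, cis-promoter reporters (endogenous TF activity). 24 h compound. RNA → oligo(dT) RT → PCR → 6-FAM primer extension → HpaI cut → CE. Bidirectional fit vs DMSO.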

Test [18] is described as follows: ATG_MRE_CIS: Attagene CIS-FACTORIAL HepG2 Assay for human Metal Responsive Element (MRE) (AID 2282954). The note with it: HepG2 MRE cis-reporter transcription, Attagene multiplex; actives raise or lower the signal. In outline:
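Cells were transfected with cis-promoter reporter transcription units, then dosed for 24 h. RNA was reverse-transcribed, amplified, fluorescently labelled and resolved by capillary electrophoresis, and activity was fitted in both directions relative to DMSO.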

Test [19] in a line: ATG_PBREM_CIS: Attagene CIS-FACTORIAL HepG2 Assay for human Phenobarbital-responsive Enhancer Module (PBREM) (AID 2282955). The note with it: HepG2 PBREM cis-reporter, Attagene multiplexed transcription; actives raise or lower the signal. In outline:
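Multiplexed cis-reporter readout in human hepatoma HepG2 cells; PBREM-regulated transcript quantified after 24 h exposure by fluorescent RT-PCR fragment analysis. Signal changes up or down fitted relative to DMSO.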

Sequence of Heat shock factor protein 1 (Homo sapiens) (Q00613 whole entry, looked up): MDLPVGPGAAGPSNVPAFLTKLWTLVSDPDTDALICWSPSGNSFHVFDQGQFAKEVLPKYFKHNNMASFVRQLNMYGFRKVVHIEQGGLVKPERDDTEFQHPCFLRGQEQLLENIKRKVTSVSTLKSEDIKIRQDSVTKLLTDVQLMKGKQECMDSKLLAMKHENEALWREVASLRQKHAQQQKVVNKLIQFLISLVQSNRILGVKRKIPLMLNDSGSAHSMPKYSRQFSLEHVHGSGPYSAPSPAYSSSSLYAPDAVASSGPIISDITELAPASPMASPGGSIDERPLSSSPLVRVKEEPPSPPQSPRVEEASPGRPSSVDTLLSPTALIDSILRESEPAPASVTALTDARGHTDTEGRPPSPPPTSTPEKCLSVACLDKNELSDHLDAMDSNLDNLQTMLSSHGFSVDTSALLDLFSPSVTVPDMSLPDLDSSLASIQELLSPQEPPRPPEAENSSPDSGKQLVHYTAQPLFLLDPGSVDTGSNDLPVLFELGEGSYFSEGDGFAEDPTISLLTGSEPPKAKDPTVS
Sequence of Hepatocyte nuclear factor 6 (Homo sapiens) (Q9UBC0 whole entry, looked up, the tested form may be a part): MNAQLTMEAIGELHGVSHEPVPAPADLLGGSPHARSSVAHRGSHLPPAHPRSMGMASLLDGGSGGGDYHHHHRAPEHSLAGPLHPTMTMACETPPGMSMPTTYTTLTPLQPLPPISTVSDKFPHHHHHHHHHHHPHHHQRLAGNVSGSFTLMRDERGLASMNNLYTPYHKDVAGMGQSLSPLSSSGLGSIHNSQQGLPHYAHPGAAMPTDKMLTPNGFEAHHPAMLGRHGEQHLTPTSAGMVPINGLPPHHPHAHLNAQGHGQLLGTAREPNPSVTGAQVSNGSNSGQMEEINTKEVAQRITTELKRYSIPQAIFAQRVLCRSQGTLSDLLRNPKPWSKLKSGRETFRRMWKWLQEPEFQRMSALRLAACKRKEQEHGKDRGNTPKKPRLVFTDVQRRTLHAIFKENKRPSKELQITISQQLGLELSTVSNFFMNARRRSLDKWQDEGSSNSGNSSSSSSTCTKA
Sequence of Hypoxia-inducible factor 1-alpha (Homo sapiens) (Q16665 whole entry, looked up): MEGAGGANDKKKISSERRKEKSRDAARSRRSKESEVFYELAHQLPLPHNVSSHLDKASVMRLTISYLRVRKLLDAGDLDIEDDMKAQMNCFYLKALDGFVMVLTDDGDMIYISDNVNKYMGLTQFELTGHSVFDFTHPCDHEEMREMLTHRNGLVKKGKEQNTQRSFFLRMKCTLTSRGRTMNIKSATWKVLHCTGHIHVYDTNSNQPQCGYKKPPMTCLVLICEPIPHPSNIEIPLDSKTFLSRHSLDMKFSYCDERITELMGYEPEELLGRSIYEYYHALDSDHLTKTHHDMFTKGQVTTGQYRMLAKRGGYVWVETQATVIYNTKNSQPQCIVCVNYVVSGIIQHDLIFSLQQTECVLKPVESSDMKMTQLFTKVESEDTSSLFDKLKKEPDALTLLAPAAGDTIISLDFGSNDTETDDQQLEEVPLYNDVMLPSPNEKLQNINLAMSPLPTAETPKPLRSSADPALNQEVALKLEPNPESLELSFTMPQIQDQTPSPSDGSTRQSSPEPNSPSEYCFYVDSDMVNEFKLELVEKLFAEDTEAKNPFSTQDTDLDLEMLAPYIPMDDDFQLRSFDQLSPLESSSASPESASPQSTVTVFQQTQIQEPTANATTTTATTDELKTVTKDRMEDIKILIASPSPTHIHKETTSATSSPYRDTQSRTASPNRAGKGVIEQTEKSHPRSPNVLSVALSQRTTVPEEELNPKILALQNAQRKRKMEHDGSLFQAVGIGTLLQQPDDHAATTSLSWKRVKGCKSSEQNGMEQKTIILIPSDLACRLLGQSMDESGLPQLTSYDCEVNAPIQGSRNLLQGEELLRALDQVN

For `CCC(CC)C(=O)O`, the outcome in test [1], in [2], in [3], in [4], in test [5] and in [6] was inactive. The outcome in [7], in test [8], in test [9], in test [10], in test [11] and in test [12] was inactive. Further, the call in [13], in test [14], in test [15], in test [16], in [17] and in test [18] was inactive. The outcome in test [19] was inactive.
As usually defined, the AC50 is the concentration at which the activity in the assay is half-maximal. In the case of `Nc1ncn([C@@H]2O[C@H](CO)[C@@H](O)[C@H]2O)c(=O)n1`, the AC50 in test [1] was 27.5 µM (active); in [6], 39.5 µM (active); in test [12], 10.8 µM (active). For the same molecule, the result in test [2], in test [3], in [4], in test [5], in test [7] and in [8] was inactive. Further, the result in test [9], in test [10], in test [11], in test [13], in test [14] and in [16] was inactive. Further, the call in [17], in test [18] and in test [19] was inactive.
Take `CCOCC(=O)O`: the result in test [1], in [2], in [3], in test [4], in test [5] and in [6] was inactive. In addition, the outcome in [7], in [8], in test [9], in test [10], in [11] and in test [12] was inactive. The call in test [13], in [14], in [15], in test [16], in test [17] and in test [18] was inactive. In addition, in test [19], the result was inactive.
Turning to `O=C(Nc1ccccc1)c1ccccc1O`, the outcome in test [1], in [2], in [3], in test [4], in test [7] and in [8] was inactive. The outcome in test [9], in [10], in [11], in test [12], in [13] and in [14] was inactive. The outcome in test [15], in test [16], in [17], in test [18] and in [19] was inactive. In addition, the AC50 was 63.1 µM (active) in test [5] and 100 µM (active) in [6].
Turning to `O=C1CCCCCCCCCCC(=O)OCCO1`, the outcome in [1], in test [2], in [3], in test [4], in test [5] and in test [6] was inactive. For the same molecule, the call in test [7], in test [8], in test [9], in [10], in test [11] and in test [12] was inactive. Further, the result in [13], in test [14], in [15], in test [16], in test [17] and in [18] was inactive. Also, the result in [19] was inactive.
For `COCc1c(C(C)C)nc(C(C)C)c(/C=C/[C@@H](O)C[C@@H](O)CC(=O)O)c1-c1ccc(F)cc1`, the outcome in test [1], in test [2], in test [3], in [4], in test [5] and in test [6] was inactive. The molecule was classed as inactive in [7], in [8], in [9], in test [10], in [11] and in test [12]. Besides, the result in test [13], in [14], in test [15], in test [16] and in [19] was inactive. Also, in test [18], the AC50 is 12.4 µM (active).
As for `CCOC(=O)Cc1cccc2ccccc12`, the outcome in test [1], in test [2], in [3], in test [4], in test [5] and in test [6] was inactive. In addition, the result in test [7], in test [8], in test [9], in test [10], in [11] and in test [12] was inactive. Further, the outcome in test [13], in test [14], in test [15], in [16], in test [18] and in [19] was inactive.
